Data from PubChem BioAssay (NCI).
This is part of a sample that, as a whole, favours compounds with a hit. Of some 83,000 tested, about 20% had one in any assay.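 Step 1: grow cells in 96-well plates. Step 2: add test compound at a single concentration. Step 3: incubate 48 h. Step 4: record percent growth.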 A number with no mark means an inactive call. Activity calls are given as the source filed them. How the source made its calls: active means growth percent below 10; inactive means the rest.

Key:
Assay in all cases: NCI-60 one-dose screen, 48 h (100 = growth as untreated, 0 = no growth, -100 = all killed)
SR leukemia = settings: 10 µM unless noted
RPMI-8226 leukemia = settings: 10 µM unless noted
OVCAR-8 ovarian = settings: 10 µM unless noted
OVCAR-5 ovarian = settings: 10 µM unless noted
OVCAR-4 ovarian = settings: 10 µM unless noted
SK-OV-3 ovarian = settings: 10 µM unless noted
IGROV1 ovarian = settings: 10 µM unless noted
OVCAR-3 ovarian = settings: 10 µM unless noted
HS 578T breast = settings: 10 µM
NCI/ADR-RES ovarian = settings: 10 µM unless noted
BT-549 breast = settings: 10 µM unless noted
MDA-MB-435 melanoma = settings: 10 µM unless noted
SW-620 colon = settings: 10 µM unless noted
MCF7 breast = settings: 10 µM unless noted
HCC-2998 colon = settings: 10 µM
KM12 colon = settings: 10 µM unless noted
T-47D breast = settings: 10 µM unless noted
HCT-116 colon = settings: 10 µM unless noted

| SMILES | growth (SR leukemia) | growth (RPMI-8226 leukemia) | growth (OVCAR-8 ovarian) | growth (OVCAR-5 ovarian) | growth (OVCAR-4 ovarian) | growth (SK-OV-3 ovarian) | growth (IGROV1 ovarian) | growth (OVCAR-3 ovarian) | growth (HS 578T breast) | growth (NCI/ADR-RES ovarian) | growth (BT-549 breast) | growth (MDA-MB-435 melanoma) | growth (SW-620 colon) | growth (MCF7 breast) | growth (HCC-2998 colon) | growth (KM12 colon) | growth (T-47D breast) | growth (HCT-116 colon) |
| --- | --- | --- | --- | --- | --- | --- | --- | --- | --- | --- | --- | --- | --- | --- | --- | --- | --- | --- |
| COC(=O)[C@H](Cc1ccccc1)NC(=O)[C@@H](OC)[C@@H]1Cc2cc3cc(OC4CC(OC5CC(O)C(O)C(C)O5)C(O)C(C)O4)c(C)c(O)c3c(O)c2C(=O)[C@H]1OC1CC(OC2CC(OC3CC(C)(O)C(O)C(C)O3)C(O)C(C)O2)C(O)C(C)O1 (some centres not stated) | 7.89% (active) | -16.5% (active) | 7.42% (active) | 8.6% (active) | 1.44% (active) | 17% | 25.5% | 5.7% (active) | -16.7% (active) | 51.6% | -62.4% (active) | -69.4% (active) | 6.79% (active) | 3.21% (active) | -45.2% (active) | -5.45% (active) |  |  |
| COC(=O)[C@H](Cc1ccc(O)cc1)NC(=O)[C@@H](OC)[C@@H]1Cc2cc3cc(OC4CC(OC5CC(O)C(O)C(C)O5)C(O)C(C)O4)c(C)c(O)c3c(O)c2C(=O)[C@H]1OC1CC(OC2CC(OC3CC(C)(O)C(O)C(C)O3)C(O)C(C)O2)C(O)C(C)O1 (some centres not stated) | 9.7% (active) | -5.59% (active) | 9.74% (active) | 10.6% | 7.27% (active) | 20.7% | 31.2% | 5.52% (active) | -9.2% (active) |  | -36.9% (active) | -26.8% (active) | 11.3% | 8.15% (active) | -67% (active) | 5.68% (active) | 4.63% (active) | 4.11% (active) |
| O=C(NC1CCNCC1)c1[nH]ncc1NC(=O)c1c(Cl)cccc1Cl | 2.12% (active) | 1.32% (active) | 9% (active) | 9.52% (active) | 8.44% (active) | 7.3% (active) | 10.2% | 4.35% (active) |  | 85% | 7.37% (active) | -43.3% (active) | 6.16% (active) | 3.78% (active) | -2.4% (active) | 8.2% (active) | -3.82% (active) | 4.77% (active) |
| COC(=O)[C@@H](OC)[C@@H]1Cc2cc3cc(OC4CC(OC5CC(O)C(O)C(C)O5)C(O)C(C)O4)c(C)c(O)c3c(O)c2C(=O)[C@H]1OC1CC(OC2CC(OC3CC(C)(O)C(O)C(C)O3)C(O)C(C)O2)C(O)C(C)O1 (some centres not stated) | 4.74% (active) | -17.5% (active) | 10.2% | 18.8% | 3.96% (active) | 21% | 28% | 6.49% (active) | -10.5% (active) |  | -32.9% (active) | -62.4% (active) | 8.04% (active) | 8.9% (active) | -32.9% (active) | 1.5% (active) | 4% (active) | 3.51% (active) |
| NC1(c2ccc(-c3nc4ccn5c(=O)[nH]nc5c4cc3-c3ccccc3)cc2)CCC1 | -23.4% (active) | 24.7% | 51.9% | 60.5% | 63.2% | 3.19% (active) | 12.6% | 39.7% |  | 56.8% | 17% | 27% | 55% | 12.2% | 33.6% | 26.9% | -70.4% (active) | 23.3% |
| CCN(CC)CCOc1ccc(/C(=C(\C)c2ccc(Cl)cc2)c2ccc(Cl)cc2)cc1 | 0.594% (active) | 14.5% | 82.7% | 80.2% | 78.8% | 103% | 80% | 83% | 77.5% |  | 85.2% | 87.1% | 30.8% | 34.8% | 93.6% | 40.3% | 55.2% | 47% |
| CC(C)(O)CC(=O)NCCn1ccc2ncnc(Nc3ccc(Oc4cccc(C(F)(F)F)c4)c(Cl)c3)c21 | 3.05% (active) | 11% | 3% (active) | 3.46% (active) | 25.6% | -21% (active) | -42.6% (active) | 32.6% |  | 9.15% (active) | 17.5% | 14.3% | 14.1% | 14.3% | -27.2% (active) | 9.88% (active) | -18.8% (active) | 0.422% (active) |
| CNS(=O)(=O)Nc1nccc(Cc2c(C)c3ccc(Oc4ncccn4)cc3oc2=O)c1F | 58.3% | 55.3% | 63.2% | 20.4% | 55% | 53.3% | 28.7% | 76.2% |  | 70.6% | 68.6% | 37.1% | 29% | 79.2% | 1.07% (active) |  | 60.1% | 19.2% |
| CNC(=O)c1c(C)oc2cc(Oc3ncnc4cc(OC)c(OC)cc34)ccc12 | 85.7% | 105% | 85.3% | 95.3% | 78.3% | 92.3% | 95.2% | 89.2% |  | 95.1% | 73.6% | 114% | 104% | 97.6% |  |  | 94% | 93.7% |
| COc1ccc(-c2cc3c(oc2=O)-c2ccccc2OC3OC(C)=O)cc1 (configuration not stated) | 80.7% | 83.1% | 107% | 111% | 90.7% | 93.4% | 103% | 109% | 89% |  | 102% | 110% | 98.7% | 89.6% |  | 111% | 68.5% | 74% |
| Cn1ccnc1C(=O)/C=C/c1ccc(CC(=O)Nc2ccc(C(F)(F)F)cc2)cc1 | 1.17% (active) | 3.07% (active) | -25.8% (active) | 22.9% | 43.1% | 53.5% | 9.94% (active) | 9.48% (active) |  | 6.64% (active) | 3.71% (active) | 30.6% | 7.25% (active) | 8.41% (active) | 0.221% (active) | 4.24% (active) | 3.52% (active) | 6.67% (active) |
| Cc1nn(-c2nc3ccccc3[nH]2)c2c1C(c1ccc(OCc3ccc(F)cc3)cc1)CC(=O)N2 (configuration not stated) | 67.5% | 76.3% | 54% | 98.5% | 98.4% | 49.1% | 54.6% | 51% | 39% |  | 58.4% | 44.7% | 80.2% | 81.4% | 99.3% | 41.5% | 71.3% | 73.4% |
| CN1[C@@H]2CC[C@H]1/C(=C\c1ccccc1)C1=C2[C@@H](c2ccccc2)C(C#N)=C(N)O1 | 61.8% | 55.5% | 84.3% | 84.9% | 73.9% | 84.4% | 93.8% | 97.2% |  | 90.2% | 67% | 98.5% | 98.2% | 85.2% | 87.7% |  | 58.6% | 49.9% |
| C1=C\COCc2cc(ccc2OCCN2CCCC2)Nc2nccc(n2)-c2cccc(c2)COC/1 | -8.75% (active) | -32% (active) | 6.66% (active) | -6.58% (active) | -4.87% (active) | -27.6% (active) | -18.7% (active) | 2.03% (active) |  | 0.945% (active) | 21.9% | -54.6% (active) | 3.2% (active) | -25.1% (active) | -16.4% (active) | -9.97% (active) | -23.5% (active) | 1.18% (active) |
| C=C1C(=O)O[C@H]2[C@H]1CC/C(CNC(=O)c1cc3cc(OC)ccc3[nH]1)=C\CC[C@@]1(C)O[C@@H]21 | -0.374% (active) | -38.4% (active) | -16.4% (active) | -20.4% (active) | -3.23% (active) | 59.3% | -19.8% (active) | -90.7% (active) | -1.38% (active) |  | -68.1% (active) | -48.1% (active) | -72.3% (active) | -29.6% (active) | -90.3% (active) | 25.4% | -46.3% (active) | -81.3% (active) |
| CC1(COc2ccc3c(c2)ncn3-c2ccc3cccc(N4CCC(N)CC4)c3n2)COC1 | -6.81% (active) | 0.988% (active) | 3.53% (active) | 10.3% | 29.2% | 54.2% | 22.7% | 37.2% |  | 51.5% | 43.1% | 65.5% | 1.95% (active) | -10.1% (active) | 31.2% |  | 81.7% | -45.6% (active) |
| CCCCCc1ccc(C)cc1OC(=O)CCl | 109% | 98.5% | 89.1% | 101% | 109% | 107% | 103% | 122% | 116% |  |  | 117% | 103% | 98% | 109% | 106% | 102% | 109% |
| c1cc(OCCN2CCCCC2)cc(-c2n[nH]c3ccc(-c4ncn[nH]4)cc23)c1 | 7.19% (active) | 58.4% | 72.2% | 56.5% | 62.7% | 31.8% | 30.9% | 69% |  | 89.7% | 70.3% | 42.1% | 35.6% | 57.9% | 66.7% |  | 68.3% | 28.7% |
